We go through 40 sequences from the supplement of paper PMC10681739.

The target of this assay is T1, ETS1 (UniProt P14921).
T1 sequence: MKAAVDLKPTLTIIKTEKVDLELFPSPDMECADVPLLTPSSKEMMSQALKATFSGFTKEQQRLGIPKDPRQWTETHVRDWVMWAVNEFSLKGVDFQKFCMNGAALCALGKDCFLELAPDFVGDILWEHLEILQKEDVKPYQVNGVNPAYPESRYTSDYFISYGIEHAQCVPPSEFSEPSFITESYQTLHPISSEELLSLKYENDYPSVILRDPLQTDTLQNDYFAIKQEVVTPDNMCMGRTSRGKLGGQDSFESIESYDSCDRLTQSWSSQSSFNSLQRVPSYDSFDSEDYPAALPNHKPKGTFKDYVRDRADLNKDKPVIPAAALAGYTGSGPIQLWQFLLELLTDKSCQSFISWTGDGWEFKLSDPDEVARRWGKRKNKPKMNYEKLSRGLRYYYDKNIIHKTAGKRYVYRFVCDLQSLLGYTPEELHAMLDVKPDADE
As to the kind of experiment: TF binding intensity (PBM fluorescence), negative control probe (arbitrary fluorescence units); higher = stronger binding. On the procedure:
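gcPBM negative-control 36-bp genomic probes lacking TF binding sites. Each was incubated with recombinant human ETS1 or RUNX1 alone and detected by antibody fluorescence. Values are medians over replicate spots (4 spots for the ETS1-RUNX1 arrays, 3 for the ETS1-ETS1 array). The probes sit in constant array flanks that are not printed.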
“GCTGGGAGACAGAGCCAGACACTGTCTCAAAAAAAA (protein concentration 10 nM)” came in with a TF binding intensity of 110. The figure for “ACCTCATCGAAAGTCTCTCTGGAGGCTGAGTTTGTC (protein concentration 10 nM)” is 123; for “TCCAGAATTGCAAGGTCTGGGGAGCTGGGTGCCACA (protein concentration 10 nM)” it is 107. “GGTAATAGTTACTGCTGTGGTCTGAATGTTTGTGTC (protein concentration 1 nM)” came in with a TF binding intensity of 555. The value for “TGCCAGGGTGTAATTTTTCCCACTTTCACCTCCTTC (protein concentration 10 nM)” was 128; that for “GTATTTTGGGCGATAACACTTTCTCTACTTCTAAAA (protein concentration 10 nM)” was 116; that for “ACATGTCAAAGAGCTTCTTTAAGCAGTAGGTGGTTT (protein concentration 10 nM)” was 143. The sequence “AAGTCCCTCCTCTAAACCACTTTGATGAGGACCAAA (protein concentration 1 nM)” returned a TF binding intensity of 387. “TGGGACCTCCAGCATATGACAGTGGACTAAGGACTG (protein concentration 10 nM)” returned a TF binding intensity of 113. Consider “CAGGAGAAATATGAGATTAAGAACACATGATGTTAA (protein concentration 10 nM)”, for which the TF binding intensity was 123. The figure for “GGCCCTGGGCCTGACCCATGAAATCATTTTTCCCTT (protein concentration 10 nM)” is 94.3; for “TGGACTAACTCCATTGCCTTTGTATACATTGGTTTC (protein concentration 10 nM)” it is 102. The figure for “AAATTTATCTGAGTCCAAAATCTCTCCCTTCAACCT (protein concentration 10 nM)” is 119; for “ATAAAGTACATTAATTCATTCATCCAGCAAGAGTGT (protein concentration 10 nM)” it is 122; for “CCTGTTCTGTGTTTGGAGCCAGCAGAGCAGGGAGGA (protein concentration 10 nM)” it is 153.

“ACGTGTGGGGACCCAAGCTATCCCTAAGAAAGCACT (protein concentration 10 nM)”: the TF binding intensity stood at 115.

The sequence “TGACTCTCCCCTCCATTCCCACCCCATACCCCCTTC (protein concentration 10 nM)” had a TF binding intensity of 198. The value for “GATGTGGCCTATAGGGATCCTTCACTTAGGCATGAG (protein concentration 10 nM)” was 121; that for “CCCCAGTAGAAGCCACCCAGCCTTTTGTTTGTTTTC (protein concentration 10 nM)” was 133. The value for “CCAGTGCCCTTGAAATGAAATGGGACTTGCAAGGAG (protein concentration 10 nM)” was 121; that for “ACTCTAGTTTGTGATTTTTAAAACGTTTGAAAGCCA (protein concentration 10 nM)” was 124; that for “CTGAGAGCCAGGCCCGTTCCCTCTGAACCTCAGTTC (protein concentration 10 nM)” was 103. The value for “GCCCTGAGACTTGCCTTGCAATGCCATGTTTGTGTA (protein concentration 10 nM)” was 125. In the case of “AGGTGCACGATGGGTGGGGAGCTGCTCAGGGCACTG (protein concentration 10 nM)”, the TF binding intensity is 112. The figure for “AATCCAATGGGGTTTCTGTGTAATTAATAACATCTA (protein concentration 10 nM)” is 120.

In the case of “AACACTCAGTGTATTTTAATAAACAACATTTTTTAA (protein concentration 10 nM)”, the TF binding intensity was found to be 96.6.

In the case of “AATAAAGGTGAGGCAGTCCAGAGTATTTCAAAACGG (protein concentration 10 nM)”, the TF binding intensity stood at 116.

For “AGACTGCATACTTATAAAGTGGAGTATGCAGATAAT (protein concentration 10 nM)”, the TF binding intensity was 119.

For “TTATAGCATCTATTTATGTAAATCATATCTCCTTTT (protein concentration 10 nM)”, the TF binding intensity came to 101. Regarding “CCGCACGCGGGCGCGGGCCAGCTGCAGATGGAGAAC (protein concentration 10 nM)”, the TF binding intensity came to 136.

For “ACTGATCATCTGAAATGTGGCTAGTGTGAAAATGAA (protein concentration 1 nM)”, the TF binding intensity worked out at 532. The value for “AGAGCCACAGTGTGGCTTGGCTGGTAAATTATTTGT (protein concentration 10 nM)” was 109; that for “TTGAAATGCATTCTCTGTGGGCATATGAAGTAGATT (protein concentration 1 nM)” was 410. The figure for “CCCAATCTGTAACAACCCACATCTGTTCCTTATTTG (protein concentration 1 nM)” is 466; for “GATATGAGATCAGAATGAGGCTGCATGAGAACAAGT (protein concentration 10 nM)” it is 112. The figure for “AGAGGCATGAAAACAAATGAGACTAGGATGAGTTGG (protein concentration 10 nM)” is 131; for “TGCCGTGTACTTGATCTTGTCCCACAGAATCACCTG (protein concentration 10 nM)” it is 112; for “GGCTCCTATATTAAAATTGGTATTAGTAGACAATGT (protein concentration 10 nM)” it is 131.

“TGGAATCTCATCCAAGCTGGATTTTGCGATCTTTGA (protein concentration 10 nM)” showed a TF binding intensity of 104. Take “TTCTAAAGAAATCACAGTCAAATCTACCATTTGCGT (protein concentration 10 nM)”: the TF binding intensity is 99.5.
